# Measurements reported in PubChem BioAssay AID463173 (ICCB-Longwood Screening Facility, Harvard Medical School, 2010).
# The campaign covered roughly 52,000 compounds. About 4,300 (8.3%) were called active. Shown is part of a subset that was picked to be rich in actives. A number with no mark means an inactive call. Cut-off read from the data, not from the text of the source: active = survival mostly below about 52% (no sharp cut-off); inactive = mostly above about 56%.
# System: DeltatarO mutant
# Test: growth inhibition of S. aureus wild type versus tarO mutant, primary screen, teichoic acid synthesis inhibitors, RN4220, OD600 (AID 463173)
# Details: OD600, 18 h, hits give low values, screened at 18.75 µg/mL (by protocol)
row,Compound,survival
1,Cc1ccc(CNC(=O)Cn2c3ncccc3c(=O)n2-c2ccc(C)cc2)cc1,116%
2,COc1ccc(S(=O)(=O)NCc2ccc3c(c2)CCN3C(=O)c2ccc(C)cc2)cc1Cl,112%
3,O=C(Nc1ccc(Cl)cc1)C1CCC(CNS(=O)(=O)c2ccc(Br)s2)CC1 (configuration not stated),86%
4,COC(=O)CC1Oc2ccc(F)cc2-n2cc(-c3ccc(C)cc3)nc21 (configuration not stated),91%
5,CCN(c1cccc(C)c1)S(=O)(=O)c1cc(Br)cc2c1N(C(C)=O)C(C)C2 (configuration not stated),51% (active)
6,CCOC(=O)c1cc2c(=O)n3ccccc3nc2n(CC2CCCO2)c1=NC(=O)c1cccc(C(F)(F)F)c1 (configuration not stated),97%
7,Cc1ccc2[nH]c(CSc3nnc(NC(=O)COc4ccccc4)s3)cc(=O)c2c1,82%
8,COc1ccc(C(=O)CC2(O)C(=O)N(Cc3cccc(C(F)(F)F)c3)c3ccccc32)cc1 (configuration not stated),33% (active)
9,CCC(C)NC(=O)CSc1c2c(nc3cc(Cl)ccc13)CCCC2 (configuration not stated),82%
10,O=C(C1CC1)N1CCc2cc(Br)cc(S(=O)(=O)Nc3ccc(F)c(F)c3)c21,110%
11,CC(C)(C)NC(=O)CN1CCC(n2nnc3cc(F)ccc32)CC1,93%
12,Cc1cc2nc(-c3ccc(NC(=O)c4ccc(OCC(C)C)cc4)cc3)oc2cc1C,78%
13,CS(=O)(=O)c1ccccc1-c1nnc(NC(=O)c2ccc3c(c2)OCCO3)o1,-4% (active)
14,COc1cc(C(c2nnnn2C2CCCCC2)N2CCc3ccccc3C2)ccc1O (configuration not stated),62%
15,O=C(NC12CC3CC(CC(C3)C1)C2)c1ccco1,72%
16,CCN(C(=O)C1CCCN(c2ncnc3c2nc2n3CCCCC2)C1)c1cccc(C)c1 (configuration not stated),75%
17,Cc1cc2ncn(S(=O)(=O)c3ccc(S(N)(=O)=O)cc3)c2cc1C,84%
18,CCCCC(CC)Cn1c(Oc2ccccc2)nc2c1c(=O)n(C)c(=O)n2C (configuration not stated),-15% (active)
19,CCc1ccc(CNC(=O)C(C)n2ccc3cc(S(=O)(=O)N4CCCCCC4)ccc32)cc1 (configuration not stated),94%

row,Compound,survival
1,CCNc1nc(NCC)nc(N(C#N)CC)n1,62%
2,Cc1cc(N2CCCCC2)nc2ccc(NC(=O)/C=C/c3ccccc3OC(C)C)cc12,73%
3,Cc1ccc(N2CCN(C(=O)c3nn(C)c4c3CS(=O)(=O)c3ccccc3-4)CC2)c(C)c1,77%
4,COc1ccc(CNC(=O)CSc2nc3cc4c(cc3cc2C#N)OCCO4)cc1,96%
5,Cc1ccc(-c2nn(-c3ccccc3)c3c2cnc2ccccc23)cc1C,68%
6,CCOc1ccc(S(=O)(=O)N2CCC(N3CCN(Cc4ccc(C)cc4)C(=O)C3=O)CC2)cc1,77%
7,Cc1ccc2cccc(NC(=O)c3ccc(-c4ccc(Br)cc4)o3)c2n1,59% (active)
8,CCN(CC)CCCNC(=O)c1cnc(SC)nc1-c1ccccc1,69%
9,CCCCNC(=O)c1ccc2c(c1)NC(=O)C(CS(=O)(=O)Cc1ccc(C)cc1)N2 (configuration not stated),87%
10,CCc1cccc(CC)c1NC(=O)c1ccc2c(c1)CCN2S(=O)(=O)c1ccccc1,60%
11,CN=C1SC(CC(=O)NC)C(=O)N1C (configuration not stated),86%
12,O=C(O)CC1c2ccccc2CCN1C(=O)Nc1cc(Cl)ccc1Cl (configuration not stated),94%
13,COc1ccc(C2C=C(c3ccccc3)Nc3nc(NC(=O)/C=C/c4ccc(F)cc4)nn32)cc1 (configuration not stated),51%
14,CNC(=O)c1c(NC(=O)c2ccc(S(=O)(=O)N3CCCCC3)cc2)sc2c1CCC2,0% (active)
15,O=C(Nc1cccc(C(F)(F)F)c1)c1cc(-c2ccc(Cl)cc2)on1,77%
16,Fc1cccc(CSc2nc(NCCc3ccccc3)c3ccccc3n2)c1,20% (active)
17,Cc1ccc(N(CC(=O)N2CCN(c3cccc(C)c3C)CC2)S(=O)(=O)c2c(C)nn(C)c2C)cc1,75%
18,CC(C)c1nnc(N2C(=O)c3oc4ccccc4c(=O)c3C2c2cccc(O)c2)s1 (configuration not stated),62%
19,O=C(Cn1c(=O)c2cccn2c2ccccc21)NCCc1ccccc1,62%

row,Compound,survival
1,COc1ccc(CCNc2nc(-c3ccc(Cl)cc3)cc(C(F)(F)F)n2)cc1OC,8% (active)
2,CS(=O)(=O)n1nc(-c2ccco2)nc1NCc1ccccc1Cl,61%
3,COc1cc(OC)cc(C(=O)Nc2ccc3nc(N4CCCCC4)cc(C)c3c2)c1,31% (active)
4,Cc1cccc(N2CCN(C(=O)c3cc(S(=O)(=O)N4CCC(C)CC4)cn3C)CC2)c1C,58%
5,Cc1c(C(=O)OC(C)C)sc(NC(=O)C2c3ccccc3Oc3ccccc32)c1C(=O)OC(C)C,80%
6,O=C(NCCS(=O)(=O)N1CCN(c2ccc(F)cc2)CC1)c1cc(=O)c2ccccc2o1,94%
7,CN(C)c1ccc(CNC(=O)c2ccc(NC(=O)c3nsc4ccccc34)cc2)cc1,84%
8,N#CCC(c1ccccc1)c1ccc2c(c1)OCO2 (configuration not stated),92%
9,Cc1cc(C)nc(NC(N)=NC2CCCCC2)n1,87%
10,Cc1ccc(NC(=O)c2ccc(NC(=O)N3CCSc4ncccc43)cc2)c(Cl)c1,64%
11,COc1ccc2[nH]c(=O)c(CN(Cc3cccs3)S(=O)(=O)c3cccc4nsnc34)cc2c1,113%
12,COc1cccc(-c2nc(S(=O)(=O)c3ccccc3)c(NCc3ccccc3)o2)c1,61%
13,O=C(CSc1nnc2scc(-c3ccc(Cl)cc3)n12)Nc1cccc(C(F)(F)F)c1,58%
14,COc1cccc(Cn2c(=O)n(-c3ccc(Br)cc3F)c(=O)c3sc4ccccc4c32)c1,96%
15,Cc1ccccc1C(=O)Nc1ccc(-c2nc3ccccc3o2)cc1,101%
16,COc1cc(OC)c(NC(=O)CC(c2cccs2)N2Cc3ccccc3C2=O)cc1Cl (configuration not stated),92%
17,CC1=C(C(=O)Nc2ccccc2)C(c2ccccc2Cl)n2ncc(C(=O)Nc3cccc(C)c3)c2N1 (configuration not stated),88%
18,CCOC(=O)CSc1nc2sc3c(c2c(=O)n1Cc1ccccc1)CC(C(C)C)OC3 (configuration not stated),74%
19,CS(=O)(=O)c1ncc(N(Cc2ccco2)Cc2cccs2)c(C(=O)Nc2ccccc2F)n1,41% (active)
